Experimental data from article PMC5540273 (PLoS ONE, 2017).

system: T1, PIP5K2C
T1 construct: gene PIP4K2C
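Also: kd values determined as follow-up on hits from a single-replicate KINOMEscan panel screen.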

Q: With `O=C(c1ccc(-c2cc(-c3c[nH]nc3-c3ccccn3)ccn2)cc1)N1CCCC1` [GW792479] as the compound, how does the Kd read?
A: 21 nM

Q: For `CN1CCC(n2cnc(-c3ccc(F)cc3)c2-c2ccnc(NC3CCNCC3)n2)CC1` [SB-229482], which Kd is on record?
A: 220 nM

Q: How did the Kd turn out when `CNc1nccc(-c2c(-c3ccc(F)cc3)ncn2C2CCN(C)CC2)n1` [SB-222903] was run?
A: 39 nM

Q: Which Kd does the source give for `CCc1nc(-c2cccc(C)c2)c(-c2ccnc(NC(=O)c3ccccc3)c2)s1` here?
A: 4100 nM
